In the library only some 4.3% were active in any assay of this set; here they are far more common.
GLP1R ag: GLP-1 receptor (human) agonism. P43220. HEK293 GLP-1R CRE-luciferase, luminescence, 4-6 h; cells express a hypersensitive GLP-1R form. Potency, µM (series often up to 45.6 µM), usual class: activators. 0.007% of 380,000 active. AID 624172
Target sequence (P43220 whole entry, looked up): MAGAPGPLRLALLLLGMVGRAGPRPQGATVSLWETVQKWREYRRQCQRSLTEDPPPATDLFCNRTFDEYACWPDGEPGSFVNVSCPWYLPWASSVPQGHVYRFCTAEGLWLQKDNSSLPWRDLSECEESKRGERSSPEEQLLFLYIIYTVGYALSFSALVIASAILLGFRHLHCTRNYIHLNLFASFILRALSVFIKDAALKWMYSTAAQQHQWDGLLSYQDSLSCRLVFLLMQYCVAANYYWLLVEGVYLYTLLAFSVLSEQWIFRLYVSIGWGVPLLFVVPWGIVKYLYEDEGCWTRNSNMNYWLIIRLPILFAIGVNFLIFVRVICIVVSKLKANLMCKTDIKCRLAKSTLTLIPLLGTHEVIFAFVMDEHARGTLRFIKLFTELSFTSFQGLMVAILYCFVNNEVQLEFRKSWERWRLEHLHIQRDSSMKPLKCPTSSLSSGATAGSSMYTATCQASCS
DRD3 agonist: D3 dopamine receptor (human) agonism. D3R DiscoveRx beta-arrestin cells, luminescence, 90 min. max activation, %. 0.58% of 410,000 active. AID 652048; in the data active means max activation above about 30%
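Agonist-mode cell screen: cells plated at 1500/well and incubated overnight at 37 °C, then exposed to library compounds for 90 min at 37 °C. Detection reagent was added for 30–60 min at room temperature, and luminescence was read.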
GLP1R inv ag: acts as inverse agonist at human GLP-1 receptor. HEK293 GLP-1R CRE-luciferase, luminescence, 24 h; GLP-1R form is constitutively active. P43220. Potency, µM (highest dose often 38.3 µM), hits mostly inhibitors. 1.6% of 410,000 active; further: nearly all actives have a fitted effect of over 55% in size
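Luminescence readout: a drop in cAMP-driven luciferase signal flags inverse agonism at a constitutively active GLP-1R stably expressed in HEK293. Compound exposure lasted 24 hr at 37 deg C, 5% CO2.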
D3 antag: D3 dopamine receptor (human) antagonism. P35462. D3R cells, DiscoveRx beta-arrestin luminescence, antagonist mode; hits give low values. max response, negative = inhibition, %. 2.5% of 360,000 active. AID 652054; in the data active means max response below about -50%; inconclusive means no clear call, values can overlap the other calls
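Cells plated overnight at 1500 cells/well, then exposed to library compounds with dopamine controls for 90 minutes at 37 degrees C. DiscoveRx reagent added for 30–60 minutes at room temperature; luminescence read, quantitative HTS format.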
Of the large screens only hits and unclear results are named; the others gave an inactive call. Unless noted, the call rests on the fitted dose curve; in most records, active means well fitted curve in the direction sought with a large enough effect; inconclusive means small, poorly fitted or top-dose-only effect, or another doubt; inactive means no such curve, though single readings can be large; an effect the other way counts as inactive or inconclusive.

CCOC(=O)CS(=O)(=O)c1ccccc1	none
Cc1cc(Cl)ccc1OC(C)C(=O)N1CCCN(C(=O)C(C)Oc2ccc(Cl)cc2C)CC1 (centres undefined)	GLP1R inv ag 5.01µM
S=C1NCCc2ccc(Cl)cc2C1c1ccccc1Cl (centres undefined)	GLP1R inv ag inconclusive, D3 antag -71.3
CN(C(=O)CSc1nc2ccc(NC(=O)c3ccco3)cc2s1)c1ccccc1	GLP1R inv ag inconclusive (no result: GLP1R ag, D3 antag)
Fc1ccc(C2CC(c3ccco3)=NN2c2ccccc2)cc1 (centres undefined)	GLP1R inv ag 6.31µM
CC(C)Cc1nc(N2CCN(C(=O)c3ccco3)CC2)c(C#N)c2c1CCCC2	GLP1R inv ag 8.9µM
CCC(=O)c1ccccc1OCCCN1CCC(Cc2ccccc2)CC1	GLP1R inv ag 7.9µM, D3 antag -102
Cc1nnc(NC(=O)c2cccc(S(=O)(=O)N3CC(c4ccccc4)CC3=O)c2)s1 (centres undefined)	DRD3 agonist 67.7
CC(C)[C@H](NC(=O)c1ccccc1)C(=O)OCC(=O)c1c(N)n(C)c(=O)n(C)c1=O	none
Cc1ccc(C2C=C(c3ccccc3)Nc3nc(NS(=O)(=O)c4ccccc4)nn32)cc1 (centres undefined)	none (no result: GLP1R ag, D3 antag)
Cc1ccc2nc(N(CCCN(C)C)C(=O)c3ccc(S(=O)(=O)N4CCCCCC4)cc3)sc2c1	GLP1R inv ag inconclusive
CNC(=S)N/N=C(\C)c1cccc(C(F)(F)F)c1	GLP1R inv ag inconclusive
Cc1onc(-c2ccccc2)c1C(=O)Nc1cccc(OC(C)C)c1	GLP1R inv ag 11µM
COc1ccc(CCNC(=O)c2c(C)oc3ncn(CC(C)C)c(=O)c23)c(OC)c1	none (no result: GLP1R ag, D3 antag)
COc1ccc(OCC(O)CN2CCCC2)cc1 (centres undefined)	none
CN(C)c1ccc(CNC(=O)Cn2ccc3cc(S(=O)(=O)N4CCCCCC4)ccc32)cc1	none (no result: GLP1R ag, D3 antag)
COC(=O)c1ccc(/C=C2/SC(=S)N(CCCC(=O)Nc3ccc(O)cc3)C2=O)cc1	GLP1R inv ag 7.94µM
CC[C@@H](C)[C@@H](N)C1=N[C@H](C(=O)N[C@@H](CC(C)C)C(=O)N[C@@H](CCC(=O)O)C(=O)N[C@@H](C(=O)N[C@@H]2CCCCNC(=O)[C@@H](CC(N)=O)NC(=O)[C@@H](CC(=O)O)NC(=O)[C@@H](Cc3cnc[nH]3)NC(=O)[C@@H](Cc3ccccc3)NC(=O)[C@@H]([C@H](C)CC)NC(=O)[C@@H](CCCN)NC2=O)[C@@H](C)CC)CS1	none (no result: GLP1R ag, GLP1R inv ag, D3 antag)
FC(F)(F)Oc1ccccc1C(c1nnnn1C1CCCC1)N1CCN(C/C=C/c2ccccc2)CC1 (centres undefined)	D3 antag -97
OC(CNCC1CCCO1)COc1ccc(OCC(O)CNCC2CCCO2)cc1 (centres undefined)	none
CCSc1nnc(C)n1-c1ccc(C(=O)O)cc1	D3 antag -56.4
CCc1ccccc1NC(=O)C(CC)Sc1ncnc2c1sc1ccccc12 (centres undefined)	none (no result: GLP1R ag, D3 antag)
Cc1ccc(CN2CCC(Oc3cccc(C(=O)N(C)CCN(C)C)c3)CC2)cc1C	GLP1R inv ag 3.98µM
COc1ccc(CNCCC(c2ccc(OC)cc2)c2ccccc2OC)cc1 (centres undefined)	GLP1R inv ag 10µM
CCOC(=O)c1sc(N2C(=O)c3oc4cc(C)c(C)cc4c(=O)c3C2c2ccc(C)cc2)nc1C (centres undefined)	none (no result: GLP1R ag, D3 antag)
O=C1CSc2nc3ccccc3n21	none
O=C(c1cc(Br)c(Br)s1)N1CCN(C/C=C/c2ccccc2)CC1	GLP1R inv ag inconclusive, D3 antag -78.2
Clc1ccc(OCCNCCc2ccccc2)cc1	GLP1R inv ag inconclusive, D3 antag -59.2
COc1ccc(NC(=S)NC(NC(=O)c2cccc(Cl)c2)C(Cl)(Cl)Cl)c([N+](=O)[O-])c1 (centres undefined)	GLP1R inv ag inconclusive
Fc1cccc(-n2ncc3c2ncn2nc(COc4ccc(Cl)cc4)nc32)c1	none (no result: GLP1R ag, D3 antag)
CCOC(=O)c1c(C)n(C)c2ccc(OCC(O)CN3CCCCCC3)cc12 (centres undefined)	GLP1R inv ag inconclusive, D3 antag inconclusive
COc1cc([C@@H]2c3cc4c(cc3[C@@H](O[C@@H]3O[C@@H]5CO[C@@H](C)O[C@H]5[C@H](O)[C@H]3O)[C@H]3COC(=O)[C@H]23)OCO4)cc(OC)c1O	GLP1R inv ag 2.82µM
CN=Cc1sc2ccccc2c1O	none
O=C(NCCC1=CCCCC1)NC12CC3CC(CC(C3)C1)C2	GLP1R inv ag 5.6µM
FC(F)(F)c1ccccc1Cc1c(-c2cccc(Br)c2)nc2ccc(Cl)cn12	none
CCOc1ccc(NS(=O)(=O)c2ccc(NC(=S)NC(C)=O)cc2)cc1	none
CCC(C)c1nc2c(c(N3CCC3=O)c1-c1ccccc1)CCCC2 (centres undefined)	DRD3 agonist 62, GLP1R inv ag inconclusive
COc1ccccc1Nc1nc(-c2cccnc2)cs1	GLP1R inv ag inconclusive
COc1ccc(NC(=O)/C(Cl)=C(/Cl)S(=O)Cc2ccccc2)cn1 (centres undefined)	D3 antag -131
CCn1ccc2cc(S(=O)(=O)N3CCCN(C(=O)Nc4cc(Cl)ccc4C)CC3)ccc21	none (no result: D3 antag)
COc1ccc2c(c1)c1c(c(=O)n(Cc3ccccc3)c(=O)n1CC(=O)NCc1ccccc1Cl)n2C	none (no result: GLP1R ag, D3 antag)
CC(Oc1ccc(-c2ccccc2)c(F)c1)c1ccn(S(=O)(=O)c2ccc(Br)cc2)n1 (centres undefined)	GLP1R inv ag 7.08µM
CCC(C)(C)n1nnnc1CN1CCN(C(c2ccccc2)c2ccccc2)CC1	GLP1R inv ag 10µM
Cc1cc(NC(=O)c2sc(Nc3cccc(C(F)(F)F)c3)nc2N)no1	GLP1R inv ag 5µM
CCc1ccc(NC(=O)c2c(Cl)nc(C)c(Cl)c2C)cc1	GLP1R inv ag 3.98µM
CC(=NNC(=S)N1CC2CCC(CC2)C1)c1cccc(C)n1	GLP1R inv ag inconclusive, D3 antag -73
Cc1cccc(N2CCN(C(=O)CSc3nc4ccccc4nc3N3CC(C)OC(C)C3)CC2)c1C (centres undefined)	DRD3 agonist 76.4, GLP1R inv ag inconclusive
CC(C)CNS(=O)(=O)c1ccc(CCC(=O)O)cc1	none
CC(CC(=O)Nc1ccc2c(c1)c(=O)n(C)n2-c1ccccc1)c1ccccc1 (centres undefined)	GLP1R inv ag inconclusive, D3 antag -78
N/C(=N\OC(=O)c1cccc(Br)c1)c1ccccn1	GLP1R inv ag 6.31µM
COc1ccc(OC)c(NC(=O)NNC(=O)CCCOc2ccc(Cl)cc2C)c1	GLP1R inv ag 10µM
NS(=O)(=O)c1ccc(NC(=O)CCn2c(=O)oc3ccccc32)cc1	none (no result: D3 antag)
CCOc1nc(NCCc2ccc(OC)c(OC)c2)nc(N2CCN(c3ccc(OC)cc3)CC2)n1	none
C[C@@H](C(=O)Nc1ccc2ccccc2c1)[C@@H]1C[C@@]1(C)[C@@H](NC(=O)c1ccccc1)c1ccccc1	none
CN(C)S(=O)(=O)c1cccc(N=C2SCCN2Cc2ccccc2)c1	GLP1R inv ag 11µM
Cc1ccc(OCC(=O)Nc2ccc(OCc3cc(=O)n4cccc(C)c4n3)cc2)cc1C	none (no result: GLP1R ag, D3 antag)

Screens from PubChem BioAssay.
